# Sampled rows, rich in hits. Any-hit rate of the full collection: about 8.7%.
# Pf growth 48h: Primary qHTS for delayed death inhibitors of the malarial parasite plastid, 48 hour incubation; AID 504832, 2011; 310,000 tested, 5.9% active; Potency, µM (series often up to 28.7 µM), actives largely listed as inhibitors; P. falciparum luciferase growth in erythrocytes, 48 h
#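 In quantitative HTS format, infected erythrocytes bearing luciferase-reporter parasites were treated for a single generation at 37 C. Luminescence after adding detection reagent served as the growth measure.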
# Pf growth 96h: Primary qHTS for delayed death inhibitors of the malarial parasite plastid, 96 hour incubation; P. falciparum luciferase reporter growth, 96 h; Potency, µM (titrated, usually from 28.7 µM), actives largely listed as inhibitors; 320,000 tested, 6.9% active; AID 504834, 2011
#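 P. falciparum expressing integrated firefly luciferase, in erythrocytes at 2% hematocrit, 0.05% parasitemia, incubated with compounds 96 h at 37 C, 5% CO2. Growth inhibition read as loss of luminescence; two-generation exposure targets delayed-death apicoplast inhibitors.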
# AMA1-RON2 inh: qHTS for Inhibitors of AMA1-RON; Towards Development of Antimalarial Drug Lead: Primary Screen; 360,000 tested, 0.2% active; AlphaScreen AMA1-biotinylated RON2 peptide binding; Potency, µM (highest dose often 58.2 µM), hits mostly inhibitors; Plasmodium falciparum AMA1 (3D7) - RON2 peptide interaction; AID 720542, 2013; note: nearly all actives have a fitted effect of over 45% in size
#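 AMA1 (3D7) with his tag at 25 nM final met compounds first, then biotinylated RON2 peptide at 25 nM; detection used donor plus acceptor beads, 10 µg/mL apiece, read by AlphaScreen after 30 min at room temperature.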
# VACV Venus inh: qHTS for Stage-Specific Inhibitors of Vaccinia Orthopoxvirus: Venus Reporter Primary qHTS | 330,000 tested, 0.46% active | Potency, µM (top dose mostly 36.5 µM), actives largely listed as inhibitors | Vaccinia virus Venus reporter expression, fluorescence | AID 720580, 2013; calls by dose curve; tested in A549 cells; note: nearly all actives have a fitted effect of over 30% in size
# Vaccinia mCherry: qHTS for Stage-Specific Inhibitors of Vaccinia Orthopoxvirus: mCherry Reporter Primary qHTS; Vaccinia virus mCherry reporter infection, fluorescence; Potency, µM (titrated, usually from 36.5 µM), hits mostly inhibitors; 310,000 tested, 0.63% active; calls by dose curve; tested in A549 cells; note: nearly all actives have a fitted effect of over 35% in size
# A number is an active result; 0 = inactive; ? = inconclusive; - = no result shown; [ ] = another dose, or the depositor's remark. Unless noted, calls come from the whole dose curve; as a rule, active = well fitted curve in the direction sought with a large enough effect; inconclusive = small, poorly fitted or top-dose-only effect, or another doubt; inactive = no such curve, though single readings can be large; an effect the other way counts as inactive or inconclusive.
SMILES,Pf growth 48h,Pf growth 96h,AMA1-RON2 inh,VACV Venus inh,Vaccinia mCherry
Cc1cc(C)cc(C(=O)NCCc2sc(-c3ccc(F)cc3)nc2C)c1,-,-,-,0,0
COc1ccc(N(C)C(=O)c2cc3c(s2)-c2ccccc2OC3)c(OC)c1,?,?,0,0,0
CCN(CCO)CCCC(C)Nc1ccnc2cc(Cl)ccc12 (configuration not stated),0.15µM,0.17µM,-,0,0
CCc1nnc(NS(=O)(=O)c2ccc(NC(=S)NC(=O)/C=C/c3ccc([N+](=O)[O-])cc3)cc2)s1,0,0,0,-,-
CCC(C(=O)OCC(=O)N1CCN(S(=O)(=O)c2ccc(C)cc2C)CC1)c1ccccc1 (configuration not stated),13µM,9.3µM,0[11.6 µM],0,0
CCOC(=O)c1c(C)[nH]c(C)c1S(=O)(=O)N1CCC(C(=O)NCc2cccc(OC)c2)CC1,-,-,-,0,0
CCOc1cc(CNC(=O)c2ccccc2NC(=O)c2nsc3ccccc23)ccc1OC,-,-,-,0,0
Cc1ccc(S(=O)(=O)c2cnc(SCC(=O)Nc3ccc4c(c3)OCCO4)[nH]c2=O)cc1,-,-,-,0,0
CCN(CC)CCNC(=O)C(Cl)=C1C(Cl)=C(Cl)C(Cl)=C1Cl,-,-,0,0.79µM,2µM
CC1CCCN(Cc2nc(Cc3ccccc3Cl)no2)C1 (configuration not stated),0,?,0,0,0
COc1ccc(NC(=O)CC(NCCc2ccccc2)C(=O)O)c(OC)c1 (configuration not stated),0,0,0,-,-
CCCCNC(=S)N/N=C/c1ccc(C)s1,-,1.7µM,0,0,0
COCc1cc(CN(C)C(=O)C2CCC(=O)N(Cc3cccc(OC)c3)C2)[nH]n1 (configuration not stated),0,9.3µM,0,-,-
Cc1cc(C)cc(NC(=O)C(C)N2Cc3ccccc3C2=O)c1 (configuration not stated),-,-,-,0,0
CCc1n[nH]c(=O)n1Cn1c(CC)n[nH]c1=O,-,10µM,0,0,0
CCCc1n(CC(O)COCC2CC=CCC2)c2ccccc2[n+]1C (configuration not stated),?,0,0,0,0
CNC(=O)c1ccc(-c2sc3nc(N4CCOCC4)c4c(c3c2N)CCCC4)o1,12µM,?,0,-,-
COC(=O)c1cc2c(cc1NC(=O)c1cnn(-c3ccccc3)c1-n1cccc1)OCO2,-,-,-,0,0
COc1cccc(CN2CC(C(=O)NCCN3CCOCC3)CCC2=O)c1 (configuration not stated),0,15µM,0,-,-
Cc1ccc(C2=CC(C)(c3ccc(C)cc3)Nc3nc(C(F)(F)F)nn32)cc1 (configuration not stated),?,?,0,0,0
CCOc1ccccc1-n1ccnc(NCc2ccc(F)cc2)c1=O,-,-,-,0,0
Fc1ccc(N2CCN(c3nc(CN4CCOCC4)nc4scc(-c5ccccc5)c34)CC2)cc1,11.7µM,7.38µM,?,?,?
Cc1cnc(-n2ncc(C(=O)NCC(C)(C)N3CCOCC3)c2C(C)C)nc1-c1ccc(F)cc1,-,-,-,0,0
O=C(Nc1ccc(-n2cccc2)cc1)C1CC1,12µM,0,0,0,0
C=C1C(=O)O[C@@H]2[C@@H]1CC/C(C)=C\CC[C@@]1(C)O[C@H]21,?,9.5µM,-,-,-
SMILES,Pf growth 48h,Pf growth 96h,AMA1-RON2 inh,VACV Venus inh,Vaccinia mCherry
CC1CN(c2c3c(nc4ncnn24)CCCC3)CC(C)O1 (configuration not stated),0,0[5.75 µM],0,0,0
CCCC(=O)Nc1ccccc1C(=O)OCc1cc(=O)n2nc(C(C)C)sc2n1,-,-,-,0,0
O=C(C1CCCCC1)N1CCOc2ccc(CN3CCN(Cc4ccccn4)CC3)cc2C1,-,-,-,0,0
CS(=O)(=O)c1ccc(C(=O)Nc2ccc(-c3nc4ccccc4[nH]3)cc2)cc1,1.9µM,0,0,0[7.34 µM],0[7.34 µM]
CCC(=O)c1ccc(N2CCN(S(=O)(=O)c3ccccc3)CC2)c(F)c1,0,9.28µM,0,0,0
CCC(C)(C)NC(=O)CN(C(=O)CCC(=O)Nc1nccs1)c1ccc(C)cc1,0,?,0,-,-
Cc1ccc(Cl)c2c1NC(=O)C2(O)CC(=O)c1ccccc1O (configuration not stated),0,9.3µM,0,0,0
CCc1ccc(OCC(=O)NC2CCCCC2)c(Br)c1,0,12µM,0,-,-
Cc1ccc(C)c(S(=O)(=O)N2CCN(C(=O)c3ccc(N4CCCC4)c([N+](=O)[O-])c3)CC2)c1,?,?,0,0,0
C[n+]1ccc(/C=C/c2ccc(C=S)cc2)c2ccccc21,-,-,-,0,0
COc1cc2c(cc1OC)C(C(C(=O)N(CCc1ccc(OC)c(OC)c1OC)CCc1ccc(OC)c(OC)c1OC)c1ccccc1)=NCC2 (configuration not stated),1.3µM,1.5µM,-,0,0
COc1ccc(S(=O)(=O)N(CC(=O)N2CCN(c3ccccc3)CC2)c2ccccc2)cc1,-,?,0,-,-
O=C(CSc1nc2ccccc2c(=O)n1C1CC1)NCc1ccccc1,0,15µM,0,-,-
O=C(NC1CC1)[C@@H]1C[C@H](Sc2nc3ccccc3[nH]2)CN1CC1CCCCC1,-,-,-,0,0
Cc1ccc(C(c2nnnn2C2CCCCC2)N2CCc3ccccc32)cc1 (configuration not stated),12µM,?,0[11.6 µM],0,0
COc1ccc(-n2c(C)cc(C(=O)CN3C(=O)NC4(CCCc5sccc54)C3=O)c2C)cc1 (configuration not stated),?,4.7µM,0,0,0
COc1ccc(-c2cc(=Nc3ccc(C)cc3)c3ccccc3o2)cc1,?,6.57µM,0,0,0
Cc1cc2c(cc1C)N[C@]1(C[C@H]3CCCC(=O)N4CC[C@@H](C1)[C@@H]34)C(=NCc1ccccc1)N2,-,-,-,0,0
COc1ccc2cc(C(c3nnnn3C3CCCCC3)N3CCCCCC3)c3nnnn3c2c1 (configuration not stated),-,-,0,0,0
O=C(Nc1ccc(Cl)c(S(=O)(=O)N2CCOCC2)c1)c1ccc2c(c1)OCCO2,13.1µM,?,0,0,0
COc1ccc2cc(CCNC(=O)c3ccc(S(=O)(=O)N4CCOCC4)cc3)c(=O)[nH]c2c1,10µM,?,0,0,0
CC(C)(C)OC(=O)N1CCC(c2c(C(=O)O)cnn2-c2ccccc2)CC1,0,?,0,-,-
COc1ccccc1N(C(=O)c1snc(C(N)=O)c1N)C(C(=O)NC1CCCC1)c1ccco1 (configuration not stated),0,0,0,-,-
COc1ccc(C(c2nnnn2C2CCCC2)N2CCC(C)CC2)c(OC)c1 (configuration not stated),12µM,0,0,0,-
Cc1ccc(NC(=O)CNc2cccc(S(=O)(=O)N3CCCC3)c2)cc1F,9.28µM,5.22µM,0,0,0
SMILES,Pf growth 48h,Pf growth 96h,AMA1-RON2 inh,VACV Venus inh,Vaccinia mCherry
COc1cc(-c2nc3c[n+](CC(=O)c4ccccc4)ccc3n2C)cc(OC)c1OC,7.4µM,0,0[2.32 µM],0,0
O=C(Nc1ccccc1)Nc1ccc(Cl)c([N+](=O)[O-])c1,?,0,0,-,-
COc1ccc(-c2nc(CSCC(=O)NCc3ccc4c(c3)OCO4)c(C)o2)cc1,-,5.9µM,0,0,0
COc1ccc(CNC(=O)c2ccc3c(c2)N(Cc2ccccc2F)C(=O)c2ccccc2S3=O)cc1 (configuration not stated),-,-,-,0,0
Cn1c(=O)c2c(nc(N/N=C/c3cccs3)n2Cc2ccccc2)n(C)c1=O,?,10µM,0,0,0
CCOCCCNC(=O)C1CC(=O)N(C2CCCC2)C1 (configuration not stated),0,11.7µM,0,0,0

# Bioassay records as filed in PubChem.
